# “And” between values parts separate entries of the source, which are not always exact repeats. Equal values may be shown once. The source made the active and inactive calls.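 How the source made its calls, unless noted: active means normalized viability below 100% at a tested concentration; inactive means the rest.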
# What was measured:
# [1] = stimulators of nuclear beta-catenin in C2C12, primary screen, imaging, WNT3A-conditioned medium, mouse C2C12, NPC library (AID 1117326; in the data active means nuclear beta-catenin stimulation mostly above about 4.2%, no sharp cut-off; inactive means mostly below about 10%); details: stronger effect = higher value
# [2] = stimulators of insulin release from INS-1E, primary screen, cell-based, 5 mM glucose, NPC library (AID 1117329;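 active means compound raises insulin release from rat beta cells at 5 mM glucose, no numeric limit stated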); details: rat INS-1E insulin secretion, at 10 µM, stronger effect = higher value
# [3] = growth inhibition of GSK3B-pretreated HCT116 cells – cell-based, CellTiter-Glo, 0.2 to 20 µM (AID 1117336;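 active means compounds lowering colon cancer cell viability after pretreatment blocking the GSK3B kinase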); details: HCT116 viability after GSK3B inhibitor, at 20 µM, stronger effect = higher value
# [4] = inhibition of endothelial tube formation, primary screen, imaging, VEGF stimulated, CD31 staining, tube area, NPC library (AID 1117340;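 active means compound that reduces growth-factor-driven endothelial tube area in a mixed cell culture, no cutoff stated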); details: VEGF-stimulated ADSC/ECFC co-culture, at 10 µM, stronger effect = higher value
# [5] = glucagon-like peptide 1 release enhancers, primary assay, NCI-H716 cell line, NPC library (AID 1117341;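 active means compound raises GLP1 secretion from the human gut endocrine cells, with no numeric limit stated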); details: NCI-H716 cells, at 10 µM, stronger effect = higher value
# [6] = HCT116 colon cancer cell growth inhibition, primary screen, CellTiter-Glo luminescence, NPC library (AID 1117342;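 active means compounds that lower survival of HCT116 colon cancer cells in the luminescence readout, no numeric limit stated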); details: at 20 µM (top of the series)
# [7] = CellTiter-Glo luminescent readout of SW480 viability loss, NPC library primary (AID 1117343;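 active means compounds that lower viability of the colon cancer cells in the luminescence readout, with no numeric limit stated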); details: CellTiter-Glo luminescence; at 20 µM (top of the series)
# [8] = decreased DLD-1 cellular survival, CellTiter-Glo luminescent readout, NPC compound collection, primary HTS (AID 1117346;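 active means compounds that lower survival of DLD-1 colon cancer cells in the luminescence readout, no cutoff given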); details: DLD-1 viability, CellTiter-Glo luminescence; at 20 µM (top of the series)
# [9] = sensitizers of A549 cells to miR-34 induction, primary screen, imaging, A549 dox-inducible miR-34, nuclei and caspase counts (AID 1347080;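 active means compounds whose cell count with miR-34 switched on is under 0.7 times the count with it off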); details: A549 miR-34 inducible, Hoechst nuclei count, 48 h
# [10] = survival rescue of mitochondrial mutant cells in low glucose, primary screen, MELAS cybrids, Rieske KO mouse fibroblasts, CellTiter-Glo (AID 1508586;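 active means mean z-score across replicates of 1.96 or higher in either the MELAS or the Rieske mutant cell line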;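 further: z relative to plate mean and SD of compound and empty wells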)
# [11] = ovarian cancer cell viability with rucaparib, profiling panel, oncology-focused library, rucaparib conditional (AID 1508598); details: patient-derived ovarian cancer cells, CellTiter-Glo viability, 144 h, stronger effect = lower value
# [12] = viability rescue of complex I mutant cybrids, primary screen, cell-based, galactose medium, ATP luminescence (AID 1645843;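 active means z-score of at least 1.8 in each of two replicates, scored against plate mean and spread of sample wells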;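 further: positive z means more ATP and so rescue of galactose-driven cybrid death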); details: complex I mutant cybrid cells, 72 h, stronger effect = higher value
# [13] = liver-stage malaria parasite growth inhibition, primary screen, cell-based, HepG2, luciferase luminescence, HepG2 viability (AID 624349; in the data active means parasite load remaining mostly below about 12%, no sharp cut-off; inactive means mostly above about 10%;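 further: 100% = mean of DMSO negative control wells on the same plate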); details: P. berghei liver stage in HepG2, luciferase luminescence, concentration not given here; parasite load remaining: stronger effect = lower value; viability: measured here: HepG2 viability without parasites
# [14] = system: Aerobactin synthetase IucA (Klebsiella pneumoniae, hypervirulent); assay: IucA enzyme inhibition, biochemical, LOPAC library, absorbance readout (AID 1346212; call rule not given here;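 further: 100% = no compound wells and 0% = no enzyme wells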); details: IucA enzyme assay, absorbance (OD) readout; stronger effect = lower value;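 tested at 8 µM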
# [15] = measured here: relative caspase fold change +Dox/-Dox
# [16] = measured here: total cells with miR-34 induction, stronger effect = lower value
# [17] = measured here: total cells without miR-34 induction
# [18] = MELAS cybrid survival, CellTiter-Glo 48 h, stronger effect = higher value
# [19] = Rieske KO mouse fibroblast survival, CellTiter-Glo 72 h
smiles,measurement,setting,value
Cn1c(CCCC(=O)O)nc2cc(N(CCCl)CCCl)ccc21,nuclear beta-catenin stimulation,[1]; at 10 µM,3% (inactive)
same,nuclear beta-catenin stimulation,"[1]; stimulation, at 2 µM",0.9%
same,insulin secretion stimulation,[2],0.9% (inactive)
same,viability decrease,[3],-12.4% (inactive)
same,tube area decrease,[4],44.6% (active)
same,GLP1 secretion stimulation,[5],-0.7% (inactive)
same,inhibition of viability,[6],6.5% (inactive)
same,viability decrease (inhibition),[7],18.4% (inactive)
same,viability decrease (inhibition),[8],-5.7% (inactive)
same,fold change,[9]; stronger effect = lower value,1.1 (inactive) and 0.89 (inactive)
same,fold change,[9]; [15],0.645 and 1.16
same,cell count,[9]; [16],8630 and 6450
same,cell count,[9]; [17],7880 and 7250
same,z-score,[10]; [18],-0.517 (inactive)
same,z-score,[10]; [19],-0.135
same,viability,"[11]; at 0.000305 µM, OCI-C5x cells, with rucaparib 10 µM, 100% = cells with rucaparib alone",103% (inactive)
same,viability,"[11]; at 0.000305 µM, OCI-C5x cells, without rucaparib",107% (inactive)
same,viability,"[11]; at 0.000305 µM, OCI-P5x cells, with rucaparib 20 µM, 100% = cells with rucaparib alone",107% (inactive)
same,viability,"[11]; at 0.000305 µM, OCI-P5x cells, without rucaparib",101% (inactive)
same,viability,"[11]; at 0.00122 µM, OCI-C5x cells, with rucaparib 10 µM, 100% = cells with rucaparib alone",97.3% (active)
same,viability,"[11]; at 0.00122 µM, OCI-C5x cells, without rucaparib",99.1% (active)
same,viability,"[11]; at 0.00122 µM, OCI-P5x cells, with rucaparib 20 µM, 100% = cells with rucaparib alone",99.9% (active)
same,viability,"[11]; at 0.00122 µM, OCI-P5x cells, without rucaparib",102% (inactive)
same,viability,"[11]; at 0.00488 µM, OCI-C5x cells, with rucaparib 10 µM, 100% = cells with rucaparib alone",104% (inactive)
same,viability,"[11]; at 0.00488 µM, OCI-C5x cells, without rucaparib",104% (inactive)
same,viability,"[11]; at 0.00488 µM, OCI-P5x cells, with rucaparib 20 µM, 100% = cells with rucaparib alone",103% (inactive)
same,viability,"[11]; at 0.00488 µM, OCI-P5x cells, without rucaparib",109% (inactive)
same,viability,"[11]; at 0.0195 µM, OCI-C5x cells, with rucaparib 10 µM, 100% = cells with rucaparib alone",105% (inactive)
same,viability,"[11]; at 0.0195 µM, OCI-C5x cells, without rucaparib",99.7% (active)
same,viability,"[11]; at 0.0195 µM, OCI-P5x cells, with rucaparib 20 µM, 100% = cells with rucaparib alone",93.4% (active)
same,viability,"[11]; at 0.0195 µM, OCI-P5x cells, without rucaparib",100% (inactive)
same,viability,"[11]; at 0.0781 µM, OCI-C5x cells, with rucaparib 10 µM, 100% = cells with rucaparib alone",109% (inactive)
same,viability,"[11]; at 0.0781 µM, OCI-C5x cells, without rucaparib",97.6% (active)
same,viability,"[11]; at 0.0781 µM, OCI-P5x cells, with rucaparib 20 µM, 100% = cells with rucaparib alone",92.7% (active)
same,viability,"[11]; at 0.0781 µM, OCI-P5x cells, without rucaparib",96.4% (active)
same,viability,"[11]; at 0.313 µM, OCI-C5x cells, with rucaparib 10 µM, 100% = cells with rucaparib alone",104% (inactive)
same,viability,"[11]; at 0.313 µM, OCI-C5x cells, without rucaparib",101% (inactive)
same,viability,"[11]; at 0.313 µM, OCI-P5x cells, with rucaparib 20 µM, 100% = cells with rucaparib alone",95% (active)
same,viability,"[11]; at 0.313 µM, OCI-P5x cells, without rucaparib",74.7% (active)
same,viability,"[11]; at 1.25 µM, OCI-C5x cells, with rucaparib 10 µM, 100% = cells with rucaparib alone",124% (inactive)
same,viability,"[11]; at 1.25 µM, OCI-C5x cells, without rucaparib",97.4% (active)
same,viability,"[11]; at 1.25 µM, OCI-P5x cells, with rucaparib 20 µM, 100% = cells with rucaparib alone",92.4% (active)
same,viability,"[11]; at 1.25 µM, OCI-P5x cells, without rucaparib",79.4% (active)
same,viability,"[11]; at 5 µM, OCI-C5x cells, with rucaparib 10 µM, 100% = cells with rucaparib alone",106% (inactive)
same,viability,"[11]; at 5 µM, OCI-C5x cells, without rucaparib",93% (active)
same,viability,"[11]; at 5 µM, OCI-P5x cells, with rucaparib 20 µM, 100% = cells with rucaparib alone",80.1% (active)
same,viability,"[11]; at 5 µM, OCI-P5x cells, without rucaparib",84.8% (active)
same,z-score,[12],0.31 (inactive)
CN1C[C@@H](NS(=O)(=O)N(C)C)C[C@@H]2c3cccc4c3c(cn4C)C[C@H]21,parasite load remaining,[13],32.6% (inactive)
same,viability,[13],102%
same,nuclear beta-catenin stimulation,[1]; at 10 µM,0.4% (inactive)
same,nuclear beta-catenin stimulation,"[1]; stimulation, at 2 µM",1.4%
same,insulin secretion stimulation,[2],3.7% (inactive)
same,viability decrease,[3],9.6% (inactive)
same,tube area decrease,[4],-8.8% (inactive)
same,GLP1 secretion stimulation,[5],4.1% (inactive)
same,inhibition of viability,[6],36.4% (inactive)
same,viability decrease (inhibition),[7],48% (inactive)
same,viability decrease (inhibition),[8],9% (inactive)
same,remaining activity,[14],113% (inactive)
same,fold change,[9]; stronger effect = lower value,0.878 (inactive)
same,fold change,[9]; [15],1.21
same,cell count,[9]; [16],9040
same,cell count,[9]; [17],10300
same,z-score,[10]; [18],0.531 (inactive)
same,z-score,[10]; [19],0.143
same,z-score,[12],0.405 (inactive)
O=C(O)c1ccc2[nH]cc(CCCCN3CC=C(c4ccccc4)CC3)c2c1,nuclear beta-catenin stimulation,[1]; at 10 µM,-0.5% (inactive)
same,nuclear beta-catenin stimulation,"[1]; stimulation, at 2 µM",-1.8%
same,insulin secretion stimulation,[2],2.5% (inactive)
same,viability decrease,[3],5.1% (inactive)
same,tube area decrease,[4],-17.1% (active)
same,GLP1 secretion stimulation,[5],-2% (inactive)
same,inhibition of viability,[6],18.8% (inactive)
same,viability decrease (inhibition),[7],-17.9% (inactive)
same,viability decrease (inhibition),[8],-14.3% (inactive)
same,fold change,"[9]; stronger effect = lower value, cell number ratio, induced over uninduced",0.916 (inactive)
same,fold change,[9]; [15],1.13
same,cell count,[9]; [16],8600
same,cell count,[9]; [17],9380
same,z-score,[12],-0.035 (inactive)
